For experiment [1], the target named is Rho-associated protein kinase 1 (Homo sapiens) (UniProt Q13464). The settings on record: at 1 µM.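 Also: reported values are mean percent inhibition of ROCK1.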
Experiment [2] addresses Rho-associated protein kinase 2 (Homo sapiens) (UniProt O75116). Conditions: at 0.1 µM.
Experiment [3] has the same target. The settings on record: at 1 µM.
Experiment [4] addresses Ribosomal protein S6 kinase alpha-1 (Homo sapiens) (UniProt Q15418). Conditions: at 0.1 µM.
Experiment [5] has the same target. Conditions: at 1 µM.
Experiment [6] concerns the target Ribosomal protein S6 kinase alpha-3 (Homo sapiens) (UniProt P51812). The settings on record: at 0.1 µM.
Experiment [7] has the same target. Conditions: at 1 µM.
The target in experiment [8] is Ribosomal protein S6 kinase alpha-2 (Homo sapiens) (UniProt Q15349). The settings on record: at 0.1 µM.
Ribosomal protein S6 kinase alpha-2 (Homo sapiens), sequence (Q15349 whole entry): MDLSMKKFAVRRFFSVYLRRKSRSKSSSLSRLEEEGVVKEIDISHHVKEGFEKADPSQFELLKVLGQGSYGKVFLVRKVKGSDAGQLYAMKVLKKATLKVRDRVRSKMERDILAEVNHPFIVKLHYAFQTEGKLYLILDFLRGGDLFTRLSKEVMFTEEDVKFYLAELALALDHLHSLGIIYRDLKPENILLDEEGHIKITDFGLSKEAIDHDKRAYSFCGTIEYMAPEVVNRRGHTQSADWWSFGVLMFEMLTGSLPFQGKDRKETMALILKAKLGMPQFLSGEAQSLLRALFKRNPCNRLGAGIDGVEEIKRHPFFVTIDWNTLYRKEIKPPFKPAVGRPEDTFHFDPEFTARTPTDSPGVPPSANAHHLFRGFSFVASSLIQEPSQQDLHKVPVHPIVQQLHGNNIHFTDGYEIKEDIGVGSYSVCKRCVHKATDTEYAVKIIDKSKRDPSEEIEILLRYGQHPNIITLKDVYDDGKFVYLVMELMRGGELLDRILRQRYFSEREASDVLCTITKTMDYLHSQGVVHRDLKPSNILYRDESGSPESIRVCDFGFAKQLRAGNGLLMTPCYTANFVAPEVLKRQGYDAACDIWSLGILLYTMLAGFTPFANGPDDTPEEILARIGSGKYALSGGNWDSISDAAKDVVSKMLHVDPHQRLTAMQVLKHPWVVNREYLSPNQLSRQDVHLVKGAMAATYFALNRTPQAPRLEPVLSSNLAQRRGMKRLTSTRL
The target is the same in experiment [9]. The settings on record: at 1 µM.
Experiment [10] addresses Ribosomal protein S6 kinase alpha-6 (Homo sapiens) (UniProt Q9UK32). The settings on record: at 0.1 µM.
The target is the same in experiment [11]. The settings on record: at 1 µM.
In experiment [12] the target is T1, Serine/threonine-protein kinase Sgk1 (Homo sapiens) (UniProt O00141).
T1 sequence (whole entry): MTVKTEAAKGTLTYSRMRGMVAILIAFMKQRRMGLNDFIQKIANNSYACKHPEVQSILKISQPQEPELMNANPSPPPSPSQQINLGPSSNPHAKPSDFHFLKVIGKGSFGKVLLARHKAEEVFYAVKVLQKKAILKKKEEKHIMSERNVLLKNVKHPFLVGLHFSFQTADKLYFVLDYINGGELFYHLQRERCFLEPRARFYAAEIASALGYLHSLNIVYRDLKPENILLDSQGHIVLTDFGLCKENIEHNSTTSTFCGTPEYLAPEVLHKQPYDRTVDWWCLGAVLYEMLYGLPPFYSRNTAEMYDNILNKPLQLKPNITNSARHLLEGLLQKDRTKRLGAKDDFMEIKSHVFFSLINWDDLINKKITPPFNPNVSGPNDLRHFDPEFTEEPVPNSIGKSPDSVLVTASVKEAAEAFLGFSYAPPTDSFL
The settings on record: at 0.1 µM.

Experiment [13] concerns the target T1, Serine/threonine-protein kinase Sgk1 (Homo sapiens). The settings on record: at 1 µM.
In experiment [14] the target is T2, Serine/threonine-protein kinase Sgk2 (Homo sapiens) (UniProt Q9HBY8).
T2 sequence (whole entry): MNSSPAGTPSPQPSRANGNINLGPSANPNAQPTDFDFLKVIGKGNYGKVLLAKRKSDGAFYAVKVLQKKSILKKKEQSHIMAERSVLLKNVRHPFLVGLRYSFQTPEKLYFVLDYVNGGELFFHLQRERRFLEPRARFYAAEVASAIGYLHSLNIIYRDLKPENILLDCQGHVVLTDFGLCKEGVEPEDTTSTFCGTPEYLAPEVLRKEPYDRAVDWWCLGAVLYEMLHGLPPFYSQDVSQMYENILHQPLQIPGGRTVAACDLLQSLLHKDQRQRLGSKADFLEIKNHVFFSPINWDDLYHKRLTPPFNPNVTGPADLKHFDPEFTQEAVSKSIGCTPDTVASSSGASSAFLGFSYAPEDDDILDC
The settings on record: at 0.1 µM.

Experiment [15] concerns the target T2, Serine/threonine-protein kinase Sgk2 (Homo sapiens). The settings on record: at 1 µM.
The target of experiment [16] is T3, Serine/threonine-protein kinase Sgk3 (Homo sapiens) (UniProt Q96BR1).
T3 sequence (whole entry): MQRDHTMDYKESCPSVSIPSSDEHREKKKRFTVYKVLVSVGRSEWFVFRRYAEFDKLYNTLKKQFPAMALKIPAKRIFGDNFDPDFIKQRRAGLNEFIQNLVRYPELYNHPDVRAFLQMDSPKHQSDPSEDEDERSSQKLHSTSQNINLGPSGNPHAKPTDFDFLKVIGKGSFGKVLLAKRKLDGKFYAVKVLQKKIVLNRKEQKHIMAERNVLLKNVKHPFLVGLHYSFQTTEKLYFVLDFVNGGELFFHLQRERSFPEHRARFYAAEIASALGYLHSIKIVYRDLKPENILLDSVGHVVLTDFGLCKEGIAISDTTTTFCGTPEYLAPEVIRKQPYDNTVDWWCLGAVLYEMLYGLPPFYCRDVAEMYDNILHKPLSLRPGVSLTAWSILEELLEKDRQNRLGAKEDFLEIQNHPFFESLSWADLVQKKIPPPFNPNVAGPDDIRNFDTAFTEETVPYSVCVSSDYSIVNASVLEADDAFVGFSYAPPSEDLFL
The settings on record: at 0.1 µM.

Experiment [17] addresses T3, Serine/threonine-protein kinase Sgk3 (Homo sapiens). The settings on record: at 1 µM.
Experiment [18] addresses 5'-AMP-activated protein kinase catalytic subunit alpha-1 (Homo sapiens) (UniProt Q13131). Conditions: at 0.1 µM.
Experiment [19] shares this target. Conditions: at 1 µM.
Experiment [20] addresses 5'-AMP-activated protein kinase catalytic subunit alpha-2 (Homo sapiens) (UniProt P54646). Conditions: at 0.1 µM.

5'-AMP-activated protein kinase catalytic subunit alpha-2 (Homo sapiens), sequence (P54646 whole entry, looked up): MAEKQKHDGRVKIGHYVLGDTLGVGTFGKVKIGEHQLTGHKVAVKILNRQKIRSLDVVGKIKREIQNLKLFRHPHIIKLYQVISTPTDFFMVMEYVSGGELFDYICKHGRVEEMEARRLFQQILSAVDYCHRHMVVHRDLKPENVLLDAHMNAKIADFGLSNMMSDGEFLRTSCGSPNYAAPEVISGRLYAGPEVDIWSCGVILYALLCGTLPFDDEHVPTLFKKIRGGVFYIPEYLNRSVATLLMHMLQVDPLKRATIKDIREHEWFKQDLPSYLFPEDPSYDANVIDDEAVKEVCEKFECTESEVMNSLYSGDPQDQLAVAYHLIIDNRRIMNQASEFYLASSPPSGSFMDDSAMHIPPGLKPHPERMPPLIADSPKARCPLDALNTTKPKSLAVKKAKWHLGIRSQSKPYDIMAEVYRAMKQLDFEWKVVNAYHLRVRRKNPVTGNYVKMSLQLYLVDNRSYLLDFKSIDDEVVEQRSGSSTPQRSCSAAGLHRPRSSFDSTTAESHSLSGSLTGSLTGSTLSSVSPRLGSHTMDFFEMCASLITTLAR
Rho-associated protein kinase 2 (Homo sapiens), sequence (O75116 whole entry, looked up): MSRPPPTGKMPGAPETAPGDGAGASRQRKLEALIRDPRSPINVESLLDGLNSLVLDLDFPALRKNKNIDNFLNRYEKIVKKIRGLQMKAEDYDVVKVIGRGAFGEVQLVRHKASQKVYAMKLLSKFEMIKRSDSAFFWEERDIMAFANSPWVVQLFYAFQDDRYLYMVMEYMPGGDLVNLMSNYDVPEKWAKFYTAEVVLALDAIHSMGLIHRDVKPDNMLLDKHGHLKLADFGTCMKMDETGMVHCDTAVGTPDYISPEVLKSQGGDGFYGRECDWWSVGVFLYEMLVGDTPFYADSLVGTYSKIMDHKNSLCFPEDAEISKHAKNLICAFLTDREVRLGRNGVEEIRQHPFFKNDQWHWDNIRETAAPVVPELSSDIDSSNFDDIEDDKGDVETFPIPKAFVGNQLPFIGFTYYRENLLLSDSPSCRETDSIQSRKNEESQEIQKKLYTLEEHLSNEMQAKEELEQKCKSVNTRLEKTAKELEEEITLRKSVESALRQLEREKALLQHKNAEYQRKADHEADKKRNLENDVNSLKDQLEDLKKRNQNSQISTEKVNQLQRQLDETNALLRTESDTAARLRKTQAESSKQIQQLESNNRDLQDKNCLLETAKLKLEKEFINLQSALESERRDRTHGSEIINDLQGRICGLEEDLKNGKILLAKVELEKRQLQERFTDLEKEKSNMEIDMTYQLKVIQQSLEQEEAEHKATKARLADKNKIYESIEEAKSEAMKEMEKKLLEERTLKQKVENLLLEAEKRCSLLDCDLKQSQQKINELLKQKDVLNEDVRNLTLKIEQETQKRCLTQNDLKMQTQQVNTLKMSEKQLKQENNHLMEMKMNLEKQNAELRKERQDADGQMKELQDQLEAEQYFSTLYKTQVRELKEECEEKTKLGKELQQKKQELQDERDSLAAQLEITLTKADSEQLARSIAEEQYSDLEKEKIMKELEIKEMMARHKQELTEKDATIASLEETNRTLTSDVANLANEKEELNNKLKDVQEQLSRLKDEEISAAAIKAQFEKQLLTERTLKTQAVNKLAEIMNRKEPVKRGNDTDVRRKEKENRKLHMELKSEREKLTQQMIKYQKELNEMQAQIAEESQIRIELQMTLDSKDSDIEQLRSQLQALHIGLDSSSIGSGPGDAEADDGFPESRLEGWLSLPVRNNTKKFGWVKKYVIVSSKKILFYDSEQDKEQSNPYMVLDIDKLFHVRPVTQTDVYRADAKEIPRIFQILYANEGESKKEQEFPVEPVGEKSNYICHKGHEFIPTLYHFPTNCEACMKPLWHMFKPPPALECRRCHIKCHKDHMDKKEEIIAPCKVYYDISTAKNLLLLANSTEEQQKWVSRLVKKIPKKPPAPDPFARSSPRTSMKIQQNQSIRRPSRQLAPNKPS
Ribosomal protein S6 kinase alpha-1 (Homo sapiens), sequence (Q15418 whole entry): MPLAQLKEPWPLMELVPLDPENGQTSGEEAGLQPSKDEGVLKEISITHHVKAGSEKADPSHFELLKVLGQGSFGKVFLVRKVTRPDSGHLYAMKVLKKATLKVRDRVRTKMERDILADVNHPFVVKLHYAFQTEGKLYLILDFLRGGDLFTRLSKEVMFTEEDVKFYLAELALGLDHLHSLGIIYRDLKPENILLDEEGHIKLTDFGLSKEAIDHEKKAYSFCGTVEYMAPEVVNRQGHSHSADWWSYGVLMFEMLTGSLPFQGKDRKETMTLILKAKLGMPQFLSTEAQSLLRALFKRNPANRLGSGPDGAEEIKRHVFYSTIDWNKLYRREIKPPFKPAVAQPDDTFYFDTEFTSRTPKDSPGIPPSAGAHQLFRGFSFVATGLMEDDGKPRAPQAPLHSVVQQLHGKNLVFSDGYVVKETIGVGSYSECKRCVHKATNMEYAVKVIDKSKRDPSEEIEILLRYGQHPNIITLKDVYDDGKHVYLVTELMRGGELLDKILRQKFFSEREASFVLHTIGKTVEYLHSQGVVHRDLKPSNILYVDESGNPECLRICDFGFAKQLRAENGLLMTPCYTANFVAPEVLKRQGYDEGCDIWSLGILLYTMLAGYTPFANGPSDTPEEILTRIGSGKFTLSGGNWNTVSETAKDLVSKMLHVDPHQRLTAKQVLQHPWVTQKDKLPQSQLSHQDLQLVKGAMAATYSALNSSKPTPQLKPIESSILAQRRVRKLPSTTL
5'-AMP-activated protein kinase catalytic subunit alpha-1 (Homo sapiens), sequence (Q13131 whole entry, looked up): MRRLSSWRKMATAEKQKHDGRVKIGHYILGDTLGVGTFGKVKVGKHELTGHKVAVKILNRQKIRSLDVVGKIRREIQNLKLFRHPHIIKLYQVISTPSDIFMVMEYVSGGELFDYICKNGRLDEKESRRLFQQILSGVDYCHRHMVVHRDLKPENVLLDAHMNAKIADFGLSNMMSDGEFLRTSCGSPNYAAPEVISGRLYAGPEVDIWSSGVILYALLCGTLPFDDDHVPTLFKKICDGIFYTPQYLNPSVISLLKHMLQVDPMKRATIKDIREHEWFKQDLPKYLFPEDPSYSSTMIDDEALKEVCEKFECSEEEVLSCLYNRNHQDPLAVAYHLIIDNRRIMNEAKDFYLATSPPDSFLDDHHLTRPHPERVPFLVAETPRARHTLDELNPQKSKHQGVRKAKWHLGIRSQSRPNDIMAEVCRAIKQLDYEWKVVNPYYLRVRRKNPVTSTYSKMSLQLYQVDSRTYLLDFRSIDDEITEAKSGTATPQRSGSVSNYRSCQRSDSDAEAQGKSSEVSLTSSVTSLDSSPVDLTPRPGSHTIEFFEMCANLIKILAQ
Ribosomal protein S6 kinase alpha-3 (Homo sapiens), sequence (P51812 whole entry): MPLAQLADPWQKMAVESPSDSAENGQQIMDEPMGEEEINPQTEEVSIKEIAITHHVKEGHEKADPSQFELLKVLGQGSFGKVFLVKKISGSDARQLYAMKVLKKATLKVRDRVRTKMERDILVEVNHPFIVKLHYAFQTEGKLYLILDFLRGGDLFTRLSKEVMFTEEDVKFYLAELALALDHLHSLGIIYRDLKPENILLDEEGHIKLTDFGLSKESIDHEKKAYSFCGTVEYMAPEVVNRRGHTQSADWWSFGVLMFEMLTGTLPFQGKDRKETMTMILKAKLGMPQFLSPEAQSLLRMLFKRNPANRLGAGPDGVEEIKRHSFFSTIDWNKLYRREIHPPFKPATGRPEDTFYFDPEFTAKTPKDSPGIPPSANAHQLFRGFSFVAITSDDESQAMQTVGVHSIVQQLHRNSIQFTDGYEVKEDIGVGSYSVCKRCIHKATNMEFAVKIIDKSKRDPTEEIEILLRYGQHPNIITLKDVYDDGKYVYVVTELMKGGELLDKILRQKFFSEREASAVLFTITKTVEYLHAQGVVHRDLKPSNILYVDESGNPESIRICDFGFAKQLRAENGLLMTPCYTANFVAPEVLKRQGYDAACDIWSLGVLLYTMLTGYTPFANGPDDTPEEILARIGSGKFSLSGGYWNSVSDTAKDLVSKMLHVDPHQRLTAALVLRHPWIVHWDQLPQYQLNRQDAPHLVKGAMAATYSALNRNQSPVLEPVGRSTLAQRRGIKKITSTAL

By inhibition is commonly meant the change of the read-out against control, counted positive when it falls. Turning to `FC(F)(F)c1ccc(-c2nn3ncccc3c2-c2ccnc(Nc3ccc4c(c3)OCCO4)n2)cc1`, the inhibition was determined as 2.51% in experiment [1]; 4.66% in [2]; 8.18% in experiment [3]; 1.49% in experiment [4]; 3.18% in experiment [5]; 2.19% in experiment [6]. Also, the inhibition in experiment [7] is 5.4%; in experiment [8], -0.87%; in experiment [9] it was 0.6%; in [10], -0.08%; in [11] it was 0.72%; in experiment [12], 9.07%. Besides, the inhibition came out at 10.2% in experiment [13]; 5.69% in [14]; 10.8% in experiment [15]; 7.48% in experiment [16]; 12.9% in experiment [17]; 1.3% in experiment [18]. For the same compound, the inhibition is 4.07% in [19] and 5.75% in [20].

As to `Cc1ccc(Nc2ccnc(Nc3cccc(C(N)=O)c3)n2)cc1O`, the inhibition in experiment [1] turned out to be 5.78%; in experiment [2], 4.11%; in experiment [3], 13.6%; in experiment [4], 2.41%; in experiment [5] it was 3.62%; in experiment [6], 1.82%. The inhibition in experiment [7] came to 2.23%; in [8] it was 1.81%; in experiment [9], 3.37%; in [10], 2.28%; in experiment [11], 7.33%; in experiment [12], 1.93%. The inhibition in [13] turned out to be 4.05%; in [14] it was 5.55%; in experiment [15] it was 3.06%; in [16] it was 1.32%; in experiment [17], 3.83%; in experiment [18], 2.46%. Besides, the inhibition was found to be 6.79% in [19] and 1.35% in experiment [20].

With `CN(C)CCCn1c(-c2nonc2N)nc2cnccc21`, the inhibition in [1] worked out at 32.8%; in [2] it was 11.6%; in experiment [3], 45.3%; in experiment [4] it was 2.28%; in experiment [5], 11.8%; in [6], 1.45%. Besides, the inhibition in experiment [7] turned out to be 6.61%; in [8] it was 4.55%; in experiment [9], 16.4%; in experiment [10], 1.79%; in [11], 4.47%; in [12], 2.27%. Moreover, the inhibition in experiment [13] turned out to be 4.15%; in [14], 2.98%; in experiment [15], 2.34%; in experiment [16], 2.21%; in experiment [17] it was 3.38%; in experiment [18] it was 2.93%. In addition, the inhibition was determined as 2.04% in [19] and 3.05% in [20].

`O=S(=O)(CCOCc1ccc(-c2ccc3ncnc(Nc4ccc(OCc5cccc(F)c5)c(Cl)c4)c3c2)o1)c1ccccc1`: the inhibition was 3.68% in experiment [1]; 1.09% in [2]; 6.38% in [3]; -1.65% in experiment [4]; 1.43% in [5]; -0.82% in experiment [6]. Moreover, the inhibition in [7] is 1.23%; in [8] it was -0.87%; in [9] it was 1.09%; in experiment [10], -1.59%; in experiment [11], -0.62%; in experiment [12], 1.34%. The inhibition in [13] is 2.27%; in experiment [14], 3.28%; in experiment [15], -0.92%; in experiment [16] it was 3.38%; in experiment [17] it was 1.38%; in experiment [18], -0.69%. For the same compound, the values for the inhibition in experiment [19] and in experiment [20] were 1.2% and 4.55%, respectively.

As for `O=C(Nc1ccc(Oc2ccc3[nH]c(NC(=O)c4ccco4)nc3c2)cc1)Nc1cc(C(F)(F)F)ccc1F`, the inhibition was found to be 26.5% in experiment [1]; 4.21% in experiment [2]; 31.3% in [3]; 1.39% in [4]; 10.2% in experiment [5]; 1.5% in experiment [6]. Moreover, the inhibition worked out at 6.22% in experiment [7]; 5.27% in experiment [8]; 35.7% in [9]; 0.96% in experiment [10]; 3.95% in experiment [11]; 0.67% in experiment [12]. For the same compound, the inhibition in experiment [13] was -0.62%; in [14], 0.44%; in [15] it was 2.52%; in experiment [16] it was 0.1%; in [17] it was -0.97%; in experiment [18], 1.07%. Further, the inhibition in experiment [19] is 2.39%; in experiment [20] it was 1.95%.

Turning to `Nc1nccc(C#Cc2cncnc2Nc2ccc(OCc3cccc(F)c3)c(Cl)c2)n1`, the inhibition is 3.74% in experiment [1]; 2.53% in experiment [2]; 4.22% in experiment [3]; 1.3% in [4]; 2.85% in experiment [5]; 0.4% in experiment [6]. The inhibition amounted to 0.81% in [7]; 2.21% in experiment [8]; 2.85% in [9]; 0.59% in experiment [10]; 1% in experiment [11]; 2.17% in experiment [12]. The inhibition in [13] was 2.96%; in [14] it was 1.54%; in [15], 3.69%; in [16], 2.12%; in experiment [17], 3.95%; in experiment [18], 3.13%. Besides, the inhibition was 5.37% in experiment [19] and 1.22% in experiment [20].

Turning to `c1ccc(Nc2ncc(-c3ccccc3)o2)cc1`, the inhibition in experiment [1] came to 2.73%; in experiment [2] it was 4.11%; in experiment [3], 2.92%; in experiment [4], 2.02%; in [5], 2.37%; in experiment [6], 0.46%. In addition, the inhibition turned out to be 0.02% in experiment [7]; 3.77% in experiment [8]; 3.41% in experiment [9]; 2.12% in experiment [10]; 3.23% in [11]; 2.66% in [12]. For the same compound, the inhibition in experiment [13] is 4%; in [14], 2.47%; in experiment [15], 0.08%; in experiment [16] it was 4.53%; in experiment [17] it was 2.32%; in experiment [18] it was 2.6%. For the same compound, the inhibition in [19] worked out at 4.99%; in [20], 7.1%.

(Values after ChEMBL document CHEMBL1961873, “Compounds: GSK PKIS; Assays: Nanosyn kinase panel” (2012).)
